In all, about 5,500 compounds went through this assay and about 2,000 (36%) were called active. Inconclusive results (about 18%) are left out. Cut-off read from the data, not from the text of the source: active = normalized growth mostly below about 0.91 (no sharp cut-off); inconclusive = no clear call, values can overlap the other calls; inactive = mostly above about 0.92. This is one part of the list.
Test: chemical genetic growth profiling, strain panel (AID 1159580);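 note: tested at 20 µM; growth read once vehicle control cultures reached saturation at 30 °C; 1 = growth at the plate median or of vehicle wells; lower values mean less growth of the strain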
Settings: S. cerevisiae deletion strains, growth OD

Measured: normalized growth

C[C@@H]1O[C@H](C[N+](C)(C)C)CS1
inactive: locus YAL040C, strain CLN3, stronger effect = lower value 1.02 | locus YCL061C, strain MRC1 (second series), stronger effect = lower value 1.01 | locus YDR363W, strain ESC2, stronger effect = lower value 1.03 | locus YER002W, strain NOP16, stronger effect = lower value 0.997 | locus YJR075W, strain HOC1, stronger effect = lower value 1.02 | locus YMR263W, strain SAP30, stronger effect = lower value 1.01 | locus YNL153C, strain GIM3, stronger effect = lower value 1.01 | locus YNL175C, strain NOP13, stronger effect = lower value 1.01 | locus YNL197C, strain WHI3, stronger effect = lower value 1.01 | locus YNL224C, strain SQS1, stronger effect = lower value 0.993 | locus YNL322C, strain KRE1, stronger effect = lower value 1.02 | locus YOR083W, strain WHI5 (second series), stronger effect = lower value 1.05 | locus YPL241C, strain CIN2, stronger effect = lower value 1.01

CC(C)(CO)[C@@H](O)C(=O)NCCCO
inactive: locus YHR030C, strain SLT2, stronger effect = lower value 1.09 | locus YHR079C, strain IRE1, stronger effect = lower value 0.97 | locus YJL095W, strain BCK1, stronger effect = lower value 1.01 | locus YJR066W, strain TOR1, stronger effect = lower value 0.936 | locus YLR113W, strain HOG1, stronger effect = lower value 0.968 | locus YNL183C, strain NPR1, stronger effect = lower value 0.932 | locus YOR231W, strain MKK1, stronger effect = lower value 0.998 | locus YPL256C, strain CLN2, stronger effect = lower value 0.988
